PubChem BioAssay (Tox21)
Values joined by “and” are separate entries in the source; they are usually repeats but may differ in a detail not shown here. Identical values can stand only once. Results filed as inconclusive are left out. Where a call stands in place of a potency, no number is given. Some structures have more than one record in an assay (separate samples or runs), and their calls can disagree. Active and inactive are the calls of the source. Unless noted, calls come from the whole dose curve.

Tests used:
[1] = Nuclear factor erythroid 2-related factor 2/antioxidant responsive element (Nrf2/ARE) small molecule agonists: qHTS cell viability counter screen in human keratinocytes (AID 1919968; active = well fitted curve in the direction sought with a large enough effect in the repeat runs; an effect the other way counts as inactive or inconclusive; note: nearly all actives have a fitted effect of over 55% in size; note: potency is the fitted concentration of half-maximal effect)
In short: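 Cytotoxicity was multiplexed with the Nrf2/ARE luciferase assay in the same wells. Stably transfected HaCaT keratinocytes were treated with test compounds for 23 h at 37 C. Cell viability was then measured by CellTiter-Fluor fluorescence.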

[2] = target: Gonadotropin-releasing hormone receptor (Homo sapiens) (UniProt P30968); experiment: Human gonadotropin-releasing hormone receptor (GnRHR) small molecule agonists, calcium flux assay in GnRHR-HEK293 cells (AID 1920063); note: nearly all actives have a fitted effect of over 35% in size
In short: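 Agonist activity was measured as intracellular calcium flux in HEK293 cells engineered to stably express human GnRHR. After dye loading for 1 hour at 37 C, compounds in DMSO were added and fluorescence was followed for 3 minutes.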

[3] = target: KiSS-1 receptor (Homo sapiens) (UniProt Q969F8); experiment: Human kisspeptin (KISS1R) small molecule agonists, calcium flux assay in KISS1R-HEK293 cells (AID 1920064; active = well fitted curve in the direction sought with a large enough effect in the repeat runs; an effect the other way counts as inactive or inconclusive)
In short: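 Agonist activity is monitored as intracellular calcium rise in engineered HEK293 cells carrying human KISS1R. Cells are dye-loaded for 1 h at 37 C before compound addition, and fluorescence is recorded for 3 min.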

[4] = G protein-coupled receptor (GPCR) small molecule agonists, calcium flux assay: HEK293 wild type cell line counter screen (AID 1920065)
In short: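 Seed cells, incubate 18 h (37 C, 5% CO2); add calcium dye, 1 h at 37 C; pin-transfer compounds, ATP control or DMSO; read fluorescence 480/540 nm each second for 3 min.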

[5] = p53 small molecule agonists, cell-based qHTS assay with human liver microsomes (AID 1963577);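 note: p53 response element beta-lactamase reporter cells with liver microsomes plus NADPH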
In short: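 Reporter activation was measured by LiveBLAzer fluorescence intensity in p53RE-bla cells, which had been exposed to compounds for 16 h at 37 C alongside 0.5 mg/mL human liver microsomes and 0.5 mg/mL NADPH (final concentrations).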

[6] = p53 small molecule agonists, cell-based qHTS assay with rat liver microsomes (AID 1963578)
In short: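 Compound in DMSO added to p53RE-bla cells 5 h post-plating; rat microsomes/NADPH 0.5 mg/mL final; 16 h, 37 C; LiveBLAzer 2 h RT.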

[7] = p53 small molecule agonists, cell-based qHTS assay with human liver microsomes: qHTS cell viability counter screen (AID 1963579); note: nearly all actives have a fitted effect of over 45% in size; note: potency is the fitted concentration of half-maximal effect
In short: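 HLM-supplemented (0.5 mg/mL final) and NADPH-supplemented (0.5 mg/mL final) p53RE-bla cultures, 4,000 cells per well, were dosed with compounds in DMSO for 16 h at 37 C; luminescent ATP detection (CellTiter-Glo, 30 min, room temperature) quantified surviving cells.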

[8] = p53 small molecule agonists, cell-based qHTS assay: qHTS cell viability counter screen (AID 1963581); note: nearly all actives have a fitted effect of over 45% in size; note: potency is the fitted concentration of half-maximal effect
In short: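 Viability was counter-screened in parallel with the p53 agonist reporter by measuring intracellular ATP luminescence in the same HCT-116 p53RE-bla wells after 16 h compound treatment at 37 C.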

[9] = p53 small molecule agonists, cell-based qHTS assay (AID 1963582; active = well fitted activation curve with a large enough effect in the signal ratio in the repeat runs, not every such curve was filed as active; the % refers to the signal ratio)
In short: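 Cells carrying a p53-responsive bla reporter are treated with test compounds for 16 h at 37 C; beta-lactamase activity is then detected with LiveBLAzer B/G FRET substrate after 2 h at room temperature.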

[10] = target: 5-hydroxytryptamine receptor 2A (Homo sapiens) (UniProt P28223); experiment: 5-hydroxytryptamine receptor 2A (HTR2A) small molecule antagonists, cell-based qHTS assay (AID 1963586); note: nearly all actives have a fitted effect of over 45% in size
In short: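 CHO cells stably expressing human HTR2A were plated for 18 h at 37 C, then loaded with calcium dye for 1 h. Compounds were preincubated 5 min at room temperature before DOI (4 nM solution) was added. Kinetic fluorescence was read for 3 min.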

[11] = target: 5-hydroxytryptamine receptor 2A (Homo sapiens) (UniProt P28223); experiment: 5-hydroxytryptamine receptor 2A (HTR2A) small molecule agonists, cell-based qHTS assay (AID 1963587); note: nearly all actives have a fitted effect of over 30% in size
In short: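 CHO cells stably expressing human HTR2A, plated 18 h, loaded with calcium dye 1 h at 37 C. Agonist mode: compounds added and intracellular calcium fluorescence recorded kinetically for 2 min at 1 sec intervals.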

[12] = target: Muscarinic acetylcholine receptor M1 (Homo sapiens) (UniProt P11229); experiment: Cholinergic receptor muscarinic 1 (CHRM1) small molecule antagonists, cell-based qHTS assay (AID 1963588); note: nearly all actives have a fitted effect of over 40% in size; note: potency is the fitted concentration of half-maximal effect
In short: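 Compounds were tested at 15 concentrations in three independent runs. Dye-loaded CHRM1-CHO cells were exposed 5 min at room temperature before stimulation by acetylcholine added at 50nM. Intracellular calcium was read kinetically on FDSS for 3 min.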

[13] = target: Muscarinic acetylcholine receptor M1 (Homo sapiens) (UniProt P11229); experiment: Cholinergic receptor muscarinic 1 (CHRM1) small molecule agonists, cell-based qHTS assay (AID 1963589); note: nearly all actives have a fitted effect of over 35% in size
In short: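 Cells were plated and incubated 18 h at 37 C/5% CO2, loaded with calcium dye for 1 h at 37 C, then treated with compounds in DMSO. Fluorescence was recorded kinetically at 1 sec intervals.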

[14] = cAMP Responsive Elements (CRE) small molecule agonists, cell-based qHTS assay (AID 1963590)
In short: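 Cells carrying a CRE-driven beta-lactamase reporter (HEK 293T) are seeded, incubated overnight (18 h), and treated with test compounds for 3 h at 37 C; reporter activity is then detected with a FRET substrate after 2 h at room temperature.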

[15] = cAMP Responsive Elements (CRE) small molecule antagonists, cell-based qHTS assay (AID 1963591; active = well fitted inhibition curve with a large enough effect in the signal ratio in the repeat runs, not every such curve was filed as active; the % refers to the signal ratio)
In short: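 Cells (CRE-bla HEK 293T, DMEM with 10% dialyzed FBS and 25 mM HEPES) are seeded and incubated 18 h. Compounds are added with NKH477 agonist at 0.25 uM final for 3 h, then FRET substrate for 2 h.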

[16] = target: Beta-2 adrenergic receptor (Homo sapiens) (UniProt P07550); experiment: Adrenergic beta2 receptor (ADRB2) small molecule antagonists, cell-based qHTS assay (AID 1963592); note: nearly all actives have a fitted effect of over 50% in size; note: potency is the fitted concentration of half-maximal effect
In short: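 Assay format: CHO-ADRB2 cells, 18-20hr seeding at 37C/5% CO2, then compound plus 1nM isoproterenol agonist mix for 0.5hr RT. Homogeneous time-resolved fluorescence cAMP detection after 1hr, expressed as 665/615 nm ratio.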

[17] = target: Beta-2 adrenergic receptor (Homo sapiens) (UniProt P07550); experiment: Adrenergic beta2 receptor (ADRB2) small molecule agonists, cell-based qHTS assay (AID 1963593);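 note: CHO cells stably overexpressing human ADRB2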
In short: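 CHO cells stably over-expressing ADRB2 were plated overnight at 37C, then dosed with compounds plus a stimulation mix containing 100uM IBMX and 25uM Ro-20-1724 for 0.5hr at room temperature. cAMP was measured by HTRF competition, 1hr.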

[18] = target: D(2) dopamine receptor (Homo sapiens) (UniProt P14416); experiment: Dopamine D2 receptor (DRD2) small molecule agonists, cell-based qHTS assay (AID 1963594); note: nearly all actives have a fitted effect of over 35% in size
In short: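 HEK293 cells stably expressing human DRD2, pre-treated with PDE inhibitor Ro20-1724 (0.1 mM final) and compound 10 min at room temperature, then stimulated with NKH477 (200nM […]) for 30 min. cAMP read by HTRF (665/620 nm).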

[19] = target: D(2) dopamine receptor (Homo sapiens) (UniProt P14416); experiment: Dopamine D2 receptor (DRD2) small molecule antagonists, cell-based qHTS assay (AID 1963595; active = well fitted inhibition curve with a large enough effect in the signal ratio in the repeat runs, with a control signal flat; the % refers to the signal ratio; note: potency is the fitted concentration of half-maximal effect)
In short: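 In this cell-based antagonist screen, compounds act for 10 min at room temperature before a 30 min challenge with 12 nM quinpirole and 200 nM NKH477. cAMP is quantified by HTRF competition in DRD2-HEK293 cells containing 0.1 mM Ro20-1724.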

[20] = p53 small molecule agonists, cell-based qHTS assay with rat liver microsomes: qHTS cell viability counter screen (AID 1963580); note: nearly all actives have a fitted effect of over 45% in size; note: potency is the fitted concentration of half-maximal effect
In short: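 Cytotoxicity counter screen: intracellular ATP measured by CellTiter-Glo luminescence in the same wells as the beta-lactamase reporter read, on HCT-116 p53RE-bla cells exposed 16 h at 37 C to compounds with rat liver microsomes and NADPH, each 0.5 mg/mL final.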

Chain of 5-hydroxytryptamine receptor 2A (Homo sapiens) (P28223 whole entry, looked up): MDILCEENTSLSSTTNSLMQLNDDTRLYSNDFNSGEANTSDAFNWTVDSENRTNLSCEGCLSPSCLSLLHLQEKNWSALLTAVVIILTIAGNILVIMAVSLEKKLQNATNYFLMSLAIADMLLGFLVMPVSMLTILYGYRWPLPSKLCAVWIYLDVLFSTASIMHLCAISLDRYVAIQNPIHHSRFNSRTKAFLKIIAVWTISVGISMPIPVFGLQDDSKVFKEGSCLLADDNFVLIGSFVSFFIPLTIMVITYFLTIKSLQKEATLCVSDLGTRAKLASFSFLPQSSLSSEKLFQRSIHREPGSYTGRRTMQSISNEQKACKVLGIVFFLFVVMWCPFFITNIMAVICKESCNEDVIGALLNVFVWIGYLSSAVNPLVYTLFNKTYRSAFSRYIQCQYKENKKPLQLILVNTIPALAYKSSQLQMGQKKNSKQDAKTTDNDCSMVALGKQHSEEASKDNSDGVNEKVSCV
Chain of D(2) dopamine receptor (Homo sapiens) (P14416 whole entry, looked up): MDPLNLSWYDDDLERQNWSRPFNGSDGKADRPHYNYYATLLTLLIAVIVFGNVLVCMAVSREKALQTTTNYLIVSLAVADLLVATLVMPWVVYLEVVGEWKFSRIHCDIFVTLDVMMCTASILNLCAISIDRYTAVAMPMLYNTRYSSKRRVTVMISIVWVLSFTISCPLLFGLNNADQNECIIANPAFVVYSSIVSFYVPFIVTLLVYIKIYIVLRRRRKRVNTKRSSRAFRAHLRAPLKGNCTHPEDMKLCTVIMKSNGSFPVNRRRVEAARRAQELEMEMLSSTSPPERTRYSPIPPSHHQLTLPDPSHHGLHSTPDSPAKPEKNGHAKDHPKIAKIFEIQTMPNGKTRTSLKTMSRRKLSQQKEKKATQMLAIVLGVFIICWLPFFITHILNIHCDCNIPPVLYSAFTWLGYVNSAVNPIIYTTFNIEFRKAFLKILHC
Chain of KiSS-1 receptor (Homo sapiens) (Q969F8 whole entry, looked up): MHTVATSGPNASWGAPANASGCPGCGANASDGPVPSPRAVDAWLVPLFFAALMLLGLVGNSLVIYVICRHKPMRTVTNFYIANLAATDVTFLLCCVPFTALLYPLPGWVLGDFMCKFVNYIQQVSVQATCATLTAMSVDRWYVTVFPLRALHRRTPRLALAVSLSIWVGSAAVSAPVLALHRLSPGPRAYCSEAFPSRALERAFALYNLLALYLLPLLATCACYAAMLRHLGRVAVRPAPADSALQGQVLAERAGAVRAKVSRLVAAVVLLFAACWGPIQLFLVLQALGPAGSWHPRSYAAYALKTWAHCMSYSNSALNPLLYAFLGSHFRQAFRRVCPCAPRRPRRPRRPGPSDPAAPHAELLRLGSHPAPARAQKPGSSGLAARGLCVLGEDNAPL
Chain of Beta-2 adrenergic receptor (Homo sapiens) (P07550 whole entry, looked up): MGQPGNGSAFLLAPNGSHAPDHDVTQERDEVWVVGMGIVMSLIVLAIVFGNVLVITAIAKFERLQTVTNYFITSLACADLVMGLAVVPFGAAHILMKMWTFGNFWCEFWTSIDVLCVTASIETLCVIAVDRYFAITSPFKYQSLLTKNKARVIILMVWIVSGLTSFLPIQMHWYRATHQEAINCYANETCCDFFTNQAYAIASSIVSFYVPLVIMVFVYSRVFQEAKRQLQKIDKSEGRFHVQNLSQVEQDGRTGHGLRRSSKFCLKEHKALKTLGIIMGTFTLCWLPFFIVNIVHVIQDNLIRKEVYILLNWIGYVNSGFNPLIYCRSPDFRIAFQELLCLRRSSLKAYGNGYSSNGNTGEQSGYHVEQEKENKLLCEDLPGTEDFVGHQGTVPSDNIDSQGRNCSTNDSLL
Chain of Gonadotropin-releasing hormone receptor (Homo sapiens) (P30968 whole entry, looked up): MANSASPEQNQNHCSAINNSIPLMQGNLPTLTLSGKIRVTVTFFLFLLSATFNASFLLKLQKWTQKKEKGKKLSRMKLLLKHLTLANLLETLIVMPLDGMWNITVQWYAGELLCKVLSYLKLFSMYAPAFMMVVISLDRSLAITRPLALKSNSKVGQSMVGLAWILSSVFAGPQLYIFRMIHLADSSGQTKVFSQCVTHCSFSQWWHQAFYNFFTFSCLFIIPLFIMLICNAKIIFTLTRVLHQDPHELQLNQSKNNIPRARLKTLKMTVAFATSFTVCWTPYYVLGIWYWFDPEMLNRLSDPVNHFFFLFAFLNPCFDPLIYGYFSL
Chain of Muscarinic acetylcholine receptor M1 (Homo sapiens) (P11229 whole entry, looked up): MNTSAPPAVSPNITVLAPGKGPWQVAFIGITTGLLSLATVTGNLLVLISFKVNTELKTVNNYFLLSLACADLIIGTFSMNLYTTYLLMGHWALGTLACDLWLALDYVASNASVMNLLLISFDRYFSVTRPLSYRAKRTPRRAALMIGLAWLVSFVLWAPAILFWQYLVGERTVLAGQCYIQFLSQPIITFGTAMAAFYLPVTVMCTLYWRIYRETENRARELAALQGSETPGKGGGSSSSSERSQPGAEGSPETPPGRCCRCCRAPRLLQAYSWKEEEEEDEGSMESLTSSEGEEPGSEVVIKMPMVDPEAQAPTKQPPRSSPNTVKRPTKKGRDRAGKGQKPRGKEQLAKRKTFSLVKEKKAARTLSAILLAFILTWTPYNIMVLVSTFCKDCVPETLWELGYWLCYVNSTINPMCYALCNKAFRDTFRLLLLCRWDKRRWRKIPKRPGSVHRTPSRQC

Row | SMILES | Potency [1] | Potency [2] | Potency [3] | Potency [4] | Potency [5] | Potency [6] | Potency [7] | Potency [8] | Potency [9] | Potency [10] | Potency [11] | Potency [12] | Potency [13] | Potency [14] | Potency [15] | Potency [16] | Potency [17] | Potency [18] | Potency [19] | Potency [20]
1 | CCCCCCOC(=O)CC | inactive | inactive | inactive | inactive | inactive | inactive | inactive | inactive | inactive | inactive | inactive | inactive | inactive | inactive | inactive | inactive | inactive | inactive | inactive | –
2 | CCCCCCCC(=O)OCCCCCC | inactive | inactive | inactive | inactive | inactive | inactive | – | inactive | inactive | inactive | – | inactive | inactive | inactive | inactive | inactive | inactive | inactive | – | inactive
3 | CC(C)CCCO | inactive | inactive | inactive | inactive | inactive | inactive | inactive | inactive | inactive | – | inactive | inactive | inactive | inactive | inactive | inactive | inactive | inactive | inactive | inactive
4 | CC(C)(C)CC(C)(C)c1ccc(OCCOCC[N+](C)(C)Cc2ccccc2)cc1 | 24.3 µM (active) and 10.6 µM (active) | inactive | inactive | inactive | inactive | inactive | 20.4 µM (active) and inactive | – | inactive | – | – | – | – | – | inactive | – | – | inactive | – | inactive
5 | O | inactive | inactive | inactive | inactive | inactive | inactive | inactive | – | inactive | – | – | – | – | inactive | inactive | inactive | inactive | inactive | inactive | inactive
6 | CCCCCC=O | inactive | inactive | inactive | inactive | inactive | inactive | – | inactive | inactive | inactive | inactive | inactive and 11.9 nM (active) | – | inactive | inactive | inactive | inactive | inactive | inactive | inactive
7 | COc1ccc(CCN2CCC(Nc3nc4ccccc4n3Cc3ccc(F)cc3)CC2)cc1 | 11.1 µM (active) and 23.7 µM (active) | inactive | inactive | inactive | inactive | inactive | 14.8 µM (active) and inactive | 13.2 µM (active) | inactive | – | – | – | – | – | – | 55.7 µM (active) and inactive | – | inactive | – | 26.3 µM (active) and inactive
8 | CC/C(=C(/CC)c1ccc(O)cc1)c1ccc(O)cc1 | 42.9 µM (active) and 61.1 µM (active) | inactive | inactive | inactive | inactive | inactive | inactive | inactive | – | – | – | – | – | inactive | inactive | inactive | inactive | – | inactive | inactive
9 | O=C(C(=O)c1ccccc1)c1ccccc1 | inactive | inactive | inactive | inactive | inactive | inactive | inactive | inactive | inactive | – | inactive | inactive | inactive | inactive | inactive | inactive | inactive | inactive | inactive | inactive
10 | O=C(c1ccc(O)cc1O)c1ccc(O)cc1O | inactive | inactive | inactive | inactive | inactive | – | inactive | inactive | – | inactive | – | inactive | inactive | – | inactive | – | – | inactive | inactive | inactive
11 | COC(=O)OC | inactive | inactive | inactive | inactive | – | inactive | inactive | inactive | inactive | inactive | inactive | inactive | inactive | inactive | inactive | inactive | inactive | inactive | inactive | inactive
12 | C1=Cc2ccccc2C1 | inactive | inactive | inactive | inactive | inactive | – | inactive | inactive | inactive | inactive | inactive | inactive | inactive | – | inactive | inactive | – | inactive | inactive | inactive
13 | O=C1Nc2ccccc2C1=O | inactive | inactive | inactive | inactive | inactive | inactive | inactive | inactive | inactive | inactive | inactive | inactive | inactive | inactive | inactive | – | – | inactive | inactive | –
14 | O=C1CC(c2ccc(Cl)cc2)CC(=O)N1 | inactive | inactive | inactive | inactive | inactive | inactive | inactive | inactive | – | inactive | inactive | inactive | inactive | inactive | inactive | – | inactive | inactive | inactive | inactive
15 | Clc1ccccc1C(c1ccccc1)(c1ccccc1)n1ccnc1 | 30.6 µM (active) | inactive | inactive | inactive | inactive | inactive | inactive | – | inactive | – | – | – | – | – | – | inactive | inactive | – | 61.1 µM (active) | inactive
16 | CC(C)c1cccc(O)c1 | inactive | inactive | inactive | inactive | inactive | inactive | inactive | – | inactive | inactive | inactive | inactive | inactive | inactive | inactive | inactive | inactive | inactive | – | inactive
